Several values for one entry are separate records, joined by “and”; a condition that tells them apart may be missing. Equal entries are not always repeated. A structure can be active in one record and inactive in another. Activity calls are given as the source filed them.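 Rule for the calls, unless noted: active = thallium flux through the channel raised or lowered by more than 3 SD from vehicle-only wells, actives on both sides; inactive = the rest.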
Assays:
[1] = stimulators of nuclear beta-catenin in C2C12, primary screen, imaging, WNT3A-conditioned medium, mouse C2C12, NPC library (AID 1117326; in the data active = nuclear beta-catenin stimulation mostly above about 4.2%, no sharp cut-off; inactive = mostly below about 10%); settings: stronger effect = higher value
[2] = stimulators of insulin release from INS-1E, primary screen, cell-based, 5 mM glucose, NPC library (AID 1117329;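 active = compound raises insulin release from rat beta cells at 5 mM glucose, no numeric limit stated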); settings: rat INS-1E insulin secretion, at 10 µM, stronger effect = higher value
[3] = growth inhibition of GSK3B-pretreated HCT116 cells – cell-based, CellTiter-Glo, 0.2 to 20 µM (AID 1117336;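 active = compounds lowering colon cancer cell viability after pretreatment blocking the GSK3B kinase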); settings: HCT116 viability after GSK3B inhibitor, at 20 µM, stronger effect = higher value
[4] = inhibition of endothelial tube formation, primary screen, imaging, VEGF stimulated, CD31 staining, tube area, NPC library (AID 1117340;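 active = compound that reduces growth-factor-driven endothelial tube area in a mixed cell culture, no cutoff stated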); settings: VEGF-stimulated ADSC/ECFC co-culture, at 10 µM, stronger effect = higher value
[5] = glucagon-like peptide 1 release enhancers, primary assay, NCI-H716 cell line, NPC library (AID 1117341;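 active = compound raises GLP1 secretion from the human gut endocrine cells, with no numeric limit stated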); settings: NCI-H716 cells, at 10 µM, stronger effect = higher value
[6] = HCT116 colon cancer cell growth inhibition, primary screen, CellTiter-Glo luminescence, NPC library (AID 1117342;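 active = compounds that lower survival of HCT116 colon cancer cells in the luminescence readout, no numeric limit stated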); settings: at 20 µM (top of the series)
[7] = CellTiter-Glo luminescent readout of SW480 viability loss, NPC library primary (AID 1117343;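 active = compounds that lower viability of the colon cancer cells in the luminescence readout, with no numeric limit stated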); settings: CellTiter-Glo luminescence; at 20 µM (top of the series)
[8] = decreased DLD-1 cellular survival, CellTiter-Glo luminescent readout, NPC compound collection, primary HTS (AID 1117346;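 active = compounds that lower survival of DLD-1 colon cancer cells in the luminescence readout, no cutoff given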); settings: DLD-1 viability, CellTiter-Glo luminescence; at 20 µM (top of the series)
[9] = molecular target: 6-phosphogluconate dehydrogenase, decarboxylating (Homo sapiens) (UniProt P52209); test: 6PGD enzyme inhibitors, primary screen, biochemical, human, recombinant enzyme, NADPH absorbance (AID 1159550;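 active = at least 20% inhibition of 6-phosphogluconate dehydrogenase activity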); settings: recombinant 6PGD, NADPH absorbance 341 nm; at 10 µM; stronger effect = higher value
[10] = differential killing of epithelial or mesenchymal cells, primary screen, imaging, PC-3E GFP, TEM4-18 mCherry, co-culture (AID 1345086;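 active = compounds killing one labelled cell type while sparing the other, by normalised counts and ratio limits, not self-fluorescent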;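 for all read-outs here: cells exposed to compound for 72 h before imaging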;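 for red/green cell ratio (normalised): normalised mesenchymal count divided by normalised epithelial count so high means epithelial killing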); settings: imaging cell counts, at 1 µM; for red/green cell ratio (normalised): actives lie on both sides, counts scaled to control wells, 1 = unselective
[11] = survival rescue of mitochondrial mutant cells in low glucose, primary screen, MELAS cybrids, Rieske KO mouse fibroblasts, CellTiter-Glo (AID 1508586;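 active = mean z-score across replicates of 1.96 or higher in either the MELAS or the Rieske mutant cell line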;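 note: z relative to plate mean and SD of compound and empty wells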)
[12] = molecular target: NAD(+) hydrolase SARM1 (Homo sapiens) (UniProt Q6SZW1); test: SARM1 TIR NADase inhibitors, cell lysate, NAD-Glo luminescence (AID 1508614;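 active = compound whose remaining NAD level is above about 45 nM, limit read from the data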;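 note: higher remaining NAD means stronger inhibition of SARM1 NADase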); settings: SAM-TIR HEK293T lysate NADase, at 1 µM, stronger effect = higher value
[13] = molecular target: Mitogen-activated protein kinase 7 (Homo sapiens) (UniProt Q13164); test: ERK5 transactivation activators in reporter cells, primary screen, cell-based, HTS (AID 1508626;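 active = luciferase signal above three times the same-plate solvent-only control wells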;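 note: luciferase driven by Gal4-ERK5 fusion binding five Gal4 sites before minimal TATA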); settings: HeLa Gal4-ERK5 transactivation, 18 h, at 5 µM, stronger effect = higher value
F380Y = test: modulators of BK channel variants, profiling panel, selectivity assay, cell-based, U2OS BacMam, thallium flux, beta subunits (AID 1259406); settings: at 30 µM;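 note: initial slope of Thallos dye fluorescence rise after thallium is added; log ratio against the mean of 0.3% DMSO vehicle wells on the same plate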
F380Y/beta2Delta = test: as above; settings: at 30 µM
[14] = molecular target: Calcium-activated potassium channel subunit alpha-1 (Homo sapiens) + Leucine-rich repeat-containing protein 26 (Homo sapiens) (UniProt Q12791+Q2I0M4); test: as above; settings: F380Y/Slo1WT/gamma1, at 30 µM
R275C = test: as above; settings: at 30 µM
R275C/beta1 = test: as above; settings: at 30 µM
R275C/beta2Delta = test: as above; settings: at 30 µM
[15] = sensitizers of A549 cells to miR-34 induction, primary screen, imaging, A549 dox-inducible miR-34, nuclei and caspase counts (AID 1347080;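 active = compounds whose cell count with miR-34 switched on is under 0.7 times the count with it off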); settings: A549 miR-34 inducible, Hoechst nuclei count, 48 h
[16] = measured here: epithelial PC-3E GFP cell survival
[17] = measured here: mesenchymal TEM4-18 mCherry cell survival
[18] = MELAS cybrid survival, CellTiter-Glo 48 h, stronger effect = higher value
[19] = Rieske KO mouse fibroblast survival, CellTiter-Glo 72 h

Chain of 6-phosphogluconate dehydrogenase, decarboxylating (Homo sapiens) (P52209 whole entry, looked up): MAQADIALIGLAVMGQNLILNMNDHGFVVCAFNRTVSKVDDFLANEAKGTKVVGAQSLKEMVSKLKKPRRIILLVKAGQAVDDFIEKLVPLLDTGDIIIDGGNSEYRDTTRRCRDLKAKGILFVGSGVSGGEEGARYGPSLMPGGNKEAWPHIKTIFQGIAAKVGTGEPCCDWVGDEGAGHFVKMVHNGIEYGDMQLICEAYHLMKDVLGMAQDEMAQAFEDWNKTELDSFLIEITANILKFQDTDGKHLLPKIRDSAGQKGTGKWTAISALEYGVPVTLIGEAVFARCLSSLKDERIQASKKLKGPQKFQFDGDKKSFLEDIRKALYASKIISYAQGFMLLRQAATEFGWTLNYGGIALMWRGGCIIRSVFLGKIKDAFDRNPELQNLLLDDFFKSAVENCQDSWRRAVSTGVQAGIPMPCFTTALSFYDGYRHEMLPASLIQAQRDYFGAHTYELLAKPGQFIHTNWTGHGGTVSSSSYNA
Chain of NAD(+) hydrolase SARM1 (Homo sapiens) (Q6SZW1 whole entry, looked up, the tested form may be a part): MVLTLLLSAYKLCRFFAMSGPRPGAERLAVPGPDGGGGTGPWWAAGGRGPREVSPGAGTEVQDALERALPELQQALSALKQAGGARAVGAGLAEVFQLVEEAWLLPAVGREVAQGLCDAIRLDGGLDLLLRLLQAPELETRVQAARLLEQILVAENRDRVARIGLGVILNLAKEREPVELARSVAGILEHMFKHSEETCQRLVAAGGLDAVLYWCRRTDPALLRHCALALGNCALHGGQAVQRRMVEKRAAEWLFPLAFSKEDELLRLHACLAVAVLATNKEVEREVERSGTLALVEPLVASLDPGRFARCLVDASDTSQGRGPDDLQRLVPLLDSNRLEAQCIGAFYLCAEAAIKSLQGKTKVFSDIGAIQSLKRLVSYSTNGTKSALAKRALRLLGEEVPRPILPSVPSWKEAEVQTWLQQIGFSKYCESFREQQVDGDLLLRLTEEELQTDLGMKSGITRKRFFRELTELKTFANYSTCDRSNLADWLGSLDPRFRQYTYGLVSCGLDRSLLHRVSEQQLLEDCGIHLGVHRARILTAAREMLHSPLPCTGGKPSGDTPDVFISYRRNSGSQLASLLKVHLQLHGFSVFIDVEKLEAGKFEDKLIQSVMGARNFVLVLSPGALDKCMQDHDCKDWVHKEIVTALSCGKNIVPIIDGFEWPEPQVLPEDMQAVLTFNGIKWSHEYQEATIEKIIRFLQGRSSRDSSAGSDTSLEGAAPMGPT
Chain of Calcium-activated potassium channel subunit alpha-1 (Homo sapiens) + Leucine-rich repeat-containing protein 26 (Homo sapiens) (Q2I0M4 whole entry, looked up, one chain of several): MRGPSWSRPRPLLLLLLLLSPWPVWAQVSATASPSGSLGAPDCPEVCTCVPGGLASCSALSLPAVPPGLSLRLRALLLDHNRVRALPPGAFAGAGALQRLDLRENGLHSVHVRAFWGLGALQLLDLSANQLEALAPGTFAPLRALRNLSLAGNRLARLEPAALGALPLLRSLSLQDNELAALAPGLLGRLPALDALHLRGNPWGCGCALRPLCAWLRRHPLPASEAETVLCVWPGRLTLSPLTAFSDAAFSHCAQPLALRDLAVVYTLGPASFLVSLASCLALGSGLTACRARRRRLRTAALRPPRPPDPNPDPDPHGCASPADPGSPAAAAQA
Chain of Mitogen-activated protein kinase 7 (Homo sapiens) (Q13164 whole entry, looked up, the tested form may be a part): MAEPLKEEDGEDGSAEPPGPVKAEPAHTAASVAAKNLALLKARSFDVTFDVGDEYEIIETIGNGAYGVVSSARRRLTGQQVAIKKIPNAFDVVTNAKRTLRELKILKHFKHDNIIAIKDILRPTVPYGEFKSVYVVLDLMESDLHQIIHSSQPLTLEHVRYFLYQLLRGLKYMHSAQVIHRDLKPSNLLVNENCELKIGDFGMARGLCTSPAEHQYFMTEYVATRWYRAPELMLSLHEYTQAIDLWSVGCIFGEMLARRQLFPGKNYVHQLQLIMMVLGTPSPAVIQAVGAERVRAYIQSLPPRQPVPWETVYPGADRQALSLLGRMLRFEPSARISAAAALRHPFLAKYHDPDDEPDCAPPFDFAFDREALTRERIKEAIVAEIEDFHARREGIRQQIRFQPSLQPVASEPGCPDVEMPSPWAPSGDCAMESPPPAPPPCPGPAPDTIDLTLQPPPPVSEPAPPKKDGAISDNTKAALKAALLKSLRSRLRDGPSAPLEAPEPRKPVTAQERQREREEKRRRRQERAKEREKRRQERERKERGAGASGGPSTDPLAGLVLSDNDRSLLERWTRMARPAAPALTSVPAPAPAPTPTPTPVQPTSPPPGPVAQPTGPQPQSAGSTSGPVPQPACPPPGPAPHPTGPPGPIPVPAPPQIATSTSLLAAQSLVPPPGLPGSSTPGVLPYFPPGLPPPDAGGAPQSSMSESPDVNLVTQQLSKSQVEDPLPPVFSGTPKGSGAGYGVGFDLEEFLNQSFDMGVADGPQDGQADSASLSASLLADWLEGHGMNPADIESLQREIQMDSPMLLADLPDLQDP

Question: Which nuclear beta-catenin stimulation ([1]; at 10 µM) does the source give for `CSc1ccc2c(c1)N(CCC1CCCCN1C)c1ccccc1S2` (stereo not drawn) here?
Answer: 22.9% (inactive)

Question: What about the nuclear beta-catenin stimulation ([1]; stimulation, at 2 µM) of the same compound?
Answer: 1.6%

Question: And the insulin secretion stimulation [2]?
Answer: 5.6% (inactive)

Question: And the viability decrease [3]?
Answer: 110% (active)

Question: What about the tube area decrease [4] of the same compound?
Answer: 103% (active)

Question: What about the GLP1 secretion stimulation [5] of the same compound?
Answer: 12.4% (inactive)

Question: What about the inhibition of viability [6] of the same compound?
Answer: 112% (active)

Question: What about the viability decrease (inhibition) [7] of the same compound?
Answer: 133% (active)

Question: What about the viability decrease (inhibition) [8] of the same compound?
Answer: 101% (active)

Question: What about the inhibition [9] of the same compound?
Answer: -1.24% (inactive)

Question: What about the red/green cell ratio (normalised) [10] of the same compound?
Answer: 1.09 (inactive)

Question: And the normalised cell number [10, 16]?
Answer: 0.88

Question: And the normalised cell number [10, 17]?
Answer: 0.96

Question: And the z-score [11, 18]?
Answer: -1.63 (inactive) and -1.09

Question: What about the z-score [11, 19] of the same compound?
Answer: 0.0893 and 2.14

Question: What about the remaining NAD [12] of the same compound?
Answer: 10 nM (inactive)

Question: And the luciferase signal [13]?
Answer: 40 AU (inactive)

Question: And the log fold change Tl+ flux (F380Y)?
Answer: 0.0395 (inactive)

Question: What about the log fold change Tl+ flux (F380Y/beta2Delta) of the same compound?
Answer: 0.193 (active)

Question: What about the log fold change Tl+ flux [14] of the same compound?
Answer: 0.0351 (inactive)

Question: What about the log fold change Tl+ flux (R275C) of the same compound?
Answer: -0.424 (active)

Question: And the log fold change Tl+ flux (R275C/beta1)?
Answer: 0.517 (active)

Question: What about the log fold change Tl+ flux (R275C/beta2Delta) of the same compound?
Answer: -0.136 (active)

Question: With `NC(=O)N1c2ccccc2C=Cc2ccccc21` as the compound, how does the nuclear beta-catenin stimulation ([1]; at 10 µM) read?
Answer: 1% (inactive)

Question: And the nuclear beta-catenin stimulation ([1]; stimulation, at 2 µM)?
Answer: 0.9%

Question: What about the insulin secretion stimulation [2] of the same compound?
Answer: -1.9% (inactive)

Question: And the viability decrease [3]?
Answer: -2.95% (inactive)

Question: What about the tube area decrease [4] of the same compound?
Answer: 0.8% (inactive)

Question: What about the GLP1 secretion stimulation [5] of the same compound?
Answer: 4.4% (inactive)

Question: And the inhibition of viability [6]?
Answer: -18.7% (inactive)

Question: What about the viability decrease (inhibition) [7] of the same compound?
Answer: 20.2% (inactive)

Question: And the viability decrease (inhibition) [8]?
Answer: -3.3% (inactive)

Question: And the inhibition [9]?
Answer: 4.77% (inactive)

Question: What about the red/green cell ratio (normalised) [10] of the same compound?
Answer: 0.88 (inactive)

Question: And the normalised cell number [10, 16]?
Answer: 1.19

Question: What about the normalised cell number [10, 17] of the same compound?
Answer: 1.04

Question: What about the z-score [11, 18] of the same compound?
Answer: 2.18 (active) and 0.491 (inactive) and -0.759 (inactive)

Question: What about the z-score [11, 19] of the same compound?
Answer: -0.583 and -0.0689 and -0.563

Question: And the remaining NAD [12]?
Answer: 10 nM (inactive)

Question: And the luciferase signal [13]?
Answer: 36 AU (inactive)

Question: And the log fold change Tl+ flux (F380Y)?
Answer: -0.0389 (inactive)

Question: What about the log fold change Tl+ flux (F380Y/beta2Delta) of the same compound?
Answer: -0.0114 (inactive)

Question: What about the log fold change Tl+ flux [14] of the same compound?
Answer: -0.0331 (inactive)

Question: What about the log fold change Tl+ flux (R275C) of the same compound?
Answer: 0.0472 (inactive)

Question: What about the log fold change Tl+ flux (R275C/beta1) of the same compound?
Answer: 0.00405 (inactive)

Question: And the log fold change Tl+ flux (R275C/beta2Delta)?
Answer: 0.0457 (inactive)

Question: Which results are given for `NS(=O)(=O)c1cc2c(cc1C(F)(F)F)NC(Cc1ccccc1)NS2(=O)=O` (stereo not drawn)?
Answer: nuclear beta-catenin stimulation ([1]; at 10 µM): 0.1% (inactive); nuclear beta-catenin stimulation ([1]; stimulation, at 2 µM): 1.7%; insulin secretion stimulation [2]: 0.8% (inactive); viability decrease [3]: -5.2% (inactive); tube area decrease [4]: -25.6% (inactive); GLP1 secretion stimulation [5]: 1.6% (inactive); inhibition of viability [6]: -9.63% (inactive); viability decrease (inhibition) [7]: 18.1% (inactive); viability decrease (inhibition) [8]: -18.1% (inactive); inhibition [9]: -18.8% (inactive); red/green cell ratio (normalised) [10]: 1.09 (inactive); normalised cell number [10, 16]: 1.12; normalised cell number [10, 17]: 1.22; fold change ([15]; stronger effect = lower value, cell number ratio, induced over uninduced): 0.994 (inactive) and 0.853 (inactive) and 0.857 (inactive); fold change ([15]; measured here: relative caspase fold change +Dox/-Dox): 3.31 and 1.41 and 3.71; cell count ([15]; measured here: total cells with miR-34 induction, stronger effect = lower value): 10000 and 8170 and 11600; cell count ([15]; measured here: total cells without miR-34 induction): 10100 and 9580 and 13500; z-score [11, 18]: 0.478 (inactive); z-score [11, 19]: -0.203; remaining NAD [12]: 10 nM (inactive); luciferase signal [13]: 36 AU (inactive); log fold change Tl+ flux (F380Y): 0.0508 (inactive); log fold change Tl+ flux (F380Y/beta2Delta): 0.0485 (inactive); log fold change Tl+ flux [14]: -0.0118 (inactive); log fold change Tl+ flux (R275C): 0.0405 (inactive); log fold change Tl+ flux (R275C/beta1): 0.0248 (inactive); log fold change Tl+ flux (R275C/beta2Delta): 0.0558 (inactive)
